The supplement of paper PMC13380429
Where a name gives a salt, the structure may show the parent alone.

Assays:
[1] = test system: Vero E6 infected with SARS-CoV-2; experiment: morphology score (similarity to uninfected cells); higher = more like uninfected cells; details: 24 h
[2] = test system: Vero E6 infected with SARS-CoV-2; experiment: SARS-CoV-2 infection rate relative to infected DMSO; higher = more infection, active = 60 or less; details: 24 h
[3] = test system: Vero E6 infected with SARS-CoV-2; experiment: inhibition of SARS-CoV-2 cytopathic effect; higher = more antiviral protection, active = above 15; details: 48 h

Compound | morphology score [1] | SARS-CoV-2 infection rate [2] | inhibition of SARS-CoV-2 cytopathic effect ([3]; 1 nM) | inhibition of SARS-CoV-2 cytopathic effect ([3]; 8.33 nM) | inhibition of SARS-CoV-2 cytopathic effect ([3]; 100 nM) | inhibition of SARS-CoV-2 cytopathic effect ([3]; 833.33 nM) | inhibition of SARS-CoV-2 cytopathic effect ([3]; 10000 nM)
C[N+](C)(C)CCOP(=O)(O)OC[C@H](O)CO [choline-alfoscerate] (10 µM) | 0.0475 | 114% (inactive) |  |  |  |  | 
C(#CCN1CCCC1)CN1CCCC1 [tremorine] (10 µM) | 0.107 | 96% (inactive) |  |  |  |  | 
COC1=C2C[C@@H](C)C[C@H](OC)[C@H](O)[C@@H](C)/C=C(\C)[C@H](OC(N)=O)[C@@H](OC)/C=C\C=C(/C)C(=O)NC(=CC1=O)C2=O [geldanamycin] (0.833333 µM) | -0.177 | 98.5% (inactive) |  |  |  |  | 
O=C(Cc1ccc(-c2ccc(OCCN3CCOCC3)cc2)cn1)NCc1ccccc1 (10 µM) | -0.5 | 112% (inactive) |  |  |  |  | 
Cc1cc(O)c(-c2ccc([C@@H](C)CN)cc2)c2c1[nH]c(=O)c1sccc12 (0.833333 µM) | -0.046 | 95% (inactive) |  |  |  |  | 
C=CCCCCCCCCC(=O)[O][Zn][O]C(=O)CCCCCCCCC=C [zinc-undecylenate] (10 µM) | 0.0826 | 110% (inactive) |  |  |  |  | 
COc1cc(C(=O)NCC2(N(C)C)CCCC2)cc(OC)c1OCc1ccccc1 (10 µM) | 0.334 | 77.5% (inactive) |  |  |  |  | 
CC[C@H](NC(=O)c1c(C)c(-c2ccccc2)nc2ccccc12)c1ccccc1 (10 µM) | 0.0423 | 101% (inactive) |  |  |  |  | 
O=C1OC2(c3ccc(O)cc3Oc3cc(O)ccc32)c2ccccc21 [fluorescein] |  |  | -8.63% (inactive) | -9.87% (inactive) | -11.5% (inactive) | -5.06% (inactive) | -7.22% (inactive)
CC(C)(C)Sc1c(CC(C)(C)C(=O)O)n(Cc2ccc(Cl)cc2)c2ccc(OCc3ccc4ccccc4n3)cc12 [quiflapon] (10 µM) | -0.04 | 106% (inactive) |  |  |  |  | 
C[C@H](Cc1ccc(O)c(O)c1)[C@@H](C)Cc1ccc(O)c(O)c1 [masoprocol] |  |  | -3.87% (inactive) | 1.69% (inactive) | 2.75% (inactive) | -1.7% (inactive) | 12% (inactive)
NCCC[C@H](N)CC(=O)N[C@H]1CNC(=O)[C@H]([C@H]2C[C@H](O)NC(N)=N2)NC(=O)/C(=C/NC(N)=O)NC(=O)[C@H](CO)NC(=O)[C@H](CO)NC1=O [viomycin] |  |  | 2.35% (inactive) | 1% (inactive) | -1.8% (inactive) |  | 
C[C@@H]1CN(c2c(F)c(N)c3c(=O)c(C(=O)O)cn(C4CC4)c3c2F)C[C@H](C)N1 [sparfloxacin] |  |  | 2.08% (inactive) | 2.09% (inactive) | 0.77% (inactive) | -1.72% (inactive) | -2.31% (inactive)
CCCCC(CC)COc1ccc(-c2nc(-c3ccc(OC)cc3)nc(-c3ccc(OCC(CC)CCCC)cc3O)n2)c(O)c1 (centres undefined) [bemotrizinol] |  |  | 1.11% (inactive) | 3.46% (inactive) | 1.8% (inactive) |  | 
COc1cc(NS(=O)(=O)c2ccc(N)cc2)ncn1 [sulfamonomethoxine] |  |  | 0.65% (inactive) | 1.44% (inactive) | -1.17% (inactive) | 1.1% (inactive) | 1.17% (inactive)
C[C@]12CC[C@@H]3c4ccc(OC(=O)c5ccccc5)cc4CC[C@H]3[C@@H]1CC[C@@H]2O [estradiol-benzoate] |  |  | -5.16% (inactive) | -2.11% (inactive) | -2.68% (inactive) | -4.8% (inactive) | -5.99% (inactive)
CCCCCCCCCCCCCCCCCCCCCC(=O)O |  |  | 2.81% (inactive) | 2.25% (inactive) | 1.57% (inactive) | 0.29% (inactive) | 1.77% (inactive)
O=[N+]([O-])c1ccc([As](=O)(O)O)cc1 [nitarsone] |  |  | -0.01% (inactive) | 1.59% (inactive) | 0.4% (inactive) |  | 
COc1cccc(OCCCN)c1-c1cc(Nc2cnc(C#N)cn2)n[nH]1 (10 µM) | -0.0952 | 103% (inactive) |  |  |  |  | 
Cc1nc2ccc(NC(=O)Nc3ccnc4cccnc34)cc2o1 |  |  | 0.35% (inactive) | 0.06% (inactive) | 2.76% (inactive) | -0.56% (inactive) | -0.97% (inactive)
CC(=O)NNC(=O)N1Cc2ccccc2Oc2ccc(Cl)cc21 (10 µM) | 0.0638 | 97.5% (inactive) |  |  |  |  | 
O=C([O-])c1ccccc1-c1c2cc(Br)c(=O)cc-2oc2[c]([Hg+])c([O-])c(Br)cc12.[Na+].[Na+].[OH-] [merbromin] |  |  | -11.2% (inactive) | -13.3% (inactive) | -11.5% (inactive) |  | 
O=C1NC(=O)C(c2ccccc2[N+](=O)[O-])=C1Nc1ccc(O)c(Cl)c1 (10 µM) | -0.00184 | 114% (inactive) |  |  |  |  | 

Compound | morphology score [1] | SARS-CoV-2 infection rate [2] | inhibition of SARS-CoV-2 cytopathic effect ([3]; 1 nM) | inhibition of SARS-CoV-2 cytopathic effect ([3]; 8.33 nM) | inhibition of SARS-CoV-2 cytopathic effect ([3]; 100 nM) | inhibition of SARS-CoV-2 cytopathic effect ([3]; 833.33 nM) | inhibition of SARS-CoV-2 cytopathic effect ([3]; 10000 nM)
CCS(=O)(=O)N1CCC([C@@H](C)n2c(C)c(C(=O)NCc3c(OC)cc(C)[nH]c3=O)c3ccccc32)CC1 |  |  | 0.38% (inactive) | 2.34% (inactive) | 0.88% (inactive) | 0.2% (inactive) | -1.12% (inactive)
CNCCn1c(=O)c2cc(OC)c(OC)cc2c2cnc3cc4c(cc3c21)OCO4 |  |  | 3.31% (inactive) | 1.57% (inactive) | -1.27% (inactive) | -9.93% (inactive) | -15.7% (inactive)
O=[N+]([O-])c1cc([As](=O)(O)O)ccc1O [roxarsone] |  |  | -3.44% (inactive) | -2.76% (inactive) | -4.83% (inactive) |  | 
CN(C)C(=S)SSC(=S)N(C)C [thiram] |  |  | 5.06% (inactive) | 3.58% (inactive) | -8.77% (inactive) |  | 
O=c1[nH]c2cc(Cl)ccc2c(O)c1-c1cccc(Oc2ccccc2)c1 |  |  | 1.74% (inactive) | 0.53% (inactive) | 2.73% (inactive) |  | 
O=C1CN2Cc3c(ccc(Cl)c3Cl)N=C2N1 [anagrelide] |  |  | 0.79% (inactive) | -0.94% (inactive) | -1.24% (inactive) | -0.35% (inactive) | 0.92% (inactive)
Cl[C@H]1[C@H](Cl)[C@@H](Cl)[C@@H](Cl)[C@H](Cl)[C@H]1Cl [lindane] |  |  | -2.48% (inactive) | -1.41% (inactive) | -0.79% (inactive) |  | 
CN1CCN(Cc2ccc(Nc3ncc(Cl)c(Nc4ccccc4S(=O)(=O)N(C)C)n3)cc2)CC1 |  |  | 1.64% (inactive) | 0.81% (inactive) | 2.68% (inactive) | -8.19% (inactive) | -10.2% (inactive)
N=c1ccn2c(n1)O[C@H]1[C@H](O)[C@@H](CO)O[C@H]12 [Cyclocytidine HCl] |  |  | 1.24% (inactive) | 1% (inactive) | 0% (inactive) | -0.83% (inactive) | -4.27% (inactive)
CC(C)(C)CC(C)(C)c1cc(Cc2cc(C(C)(C)CC(C)(C)C)cc(-n3nc4ccccc4n3)c2O)c(O)c(-n2nc3ccccc3n2)c1 [bisoctrizole] |  |  | 0.77% (inactive) | 2.98% (inactive) | 2.99% (inactive) | 1.93% (inactive) | 3.96% (inactive)
C[C@H]1CN(C[C@H](Cc2ccccc2)C(=O)NCC(=O)O)CC[C@@]1(C)c1cccc(O)c1 [alvimopan] |  |  | 1.74% (inactive) | 3.07% (inactive) | 3.04% (inactive) | -0.26% (inactive) | 2.12% (inactive)
C[CH2][Hg][S]c1ccccc1C(=O)[O-].[Na+] [thiomersal] |  |  | 0.94% (inactive) | 0.96% (inactive) | 1.12% (inactive) |  | 
NCCC(=O)N[C@@H](Cc1c[nH]cn1)C(=O)O [carnosine] |  |  | -0.87% (inactive) | -1.74% (inactive) | -2.85% (inactive) | -2.56% (inactive) | -17.4% (inactive)
CC(=O)Nc1cc([As](=O)(O)O)ccc1O [acetarsol] |  |  | 0.15% (inactive) | 0.13% (inactive) | 1.84% (inactive) |  | 
CC1(N2CCC(n3c([C@@H]4CCCNC4)nc4ccccc43)CC2)CCCCCCC1 (10 µM) | 0.62 | 22% (active) |  |  |  |  | 
CN(C)CCCn1cc(C2=C(c3c[nH]c4ccccc34)C(=O)NC2=O)c2ccccc21 (0.833333 µM) | -0.0102 | 104% (inactive) |  |  |  |  | 
CCOC(=O)c1c(C)[nH]c2ccc3c(c12)CN1CCc2cc(OC)ccc2C1O3 (centres undefined) |  |  | 3.34% (inactive) | 2.9% (inactive) | 2.29% (inactive) | 3.53% (inactive) | 24.1% (active)
O=C(c1ccc(/C=C/c2n[nH]c3ccccc23)cc1)N1CCNCC1 |  |  | 0.11% (inactive) | 1.26% (inactive) | 0.85% (inactive) | 0.22% (inactive) | -1.99% (inactive)
CC(=O)[O][Hg][c]1ccccc1 [phenylmercuric-acetate] |  |  | -1.11% (inactive) | -1.71% (inactive) | -0.22% (inactive) |  | 
CCN(CC)CCOC(=O)C(c1ccccc1)c1ccccc1 [adiphenine] |  |  | -1.11% (inactive) | -0.19% (inactive) | 2.09% (inactive) | 1.64% (inactive) | -0.25% (inactive)
CC[C@H](C(=O)N1CCCC[C@H]1C(=O)O[C@H](CCc1ccc(OC)c(OC)c1)c1cccc(OCC(=O)NCCNC(=O)COc2cccc([C@@H](CCc3ccc(OC)c(OC)c3)OC(=O)[C@@H]3CCCCN3C(=O)[C@@H](CC)c3cc(OC)c(OC)c(OC)c3)c2)c1)c1cc(OC)c(OC)c(OC)c1 |  |  | -3.12% (inactive) | -1.9% (inactive) | -0.97% (inactive) |  | 
O=c1c(-c2ccc(O)cc2)coc2c([C@@H]3O[C@H](CO)[C@@H](O)[C@H](O)[C@H]3O)c(O)ccc12 [puerarin] |  |  | -2.73% (inactive) | -3.08% (inactive) | -2.16% (inactive) | 2.34% (inactive) | -0.84% (inactive)
O=C(COc1ccc(Cl)cc1)N1CCN(Cc2ccc3c(c2)OCO3)CC1 [fipexide] |  |  | -0.21% (inactive) | 0.95% (inactive) | 1.92% (inactive) | 1.62% (inactive) | 0.49% (inactive)
